Among the test systems are DU-145 prostate; K-562 leukemia; MALME-3M melanoma; MDA-MB-231 breast; RXF 393 renal; SF-268 CNS; SF-295 CNS; SF-539 CNS; UACC-257 melanoma; M14 melanoma.
Holding throughout (assay): NCI-60 one-dose screen, 48 h (100 = growth as untreated, 0 = no growth, -100 = all killed)
Conditions in all cases: 10 µM unless noted

Compounds without any hit were thinned out: in the full panel of roughly 83,000, 20% have a hit.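 A percent growth of 40 corresponds to 60% growth inhibition; 0 means no net growth; -100 means all cells died. Active threshold: below 10.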 Unmarked numbers belong to inactive results. Activity calls are given as the source filed them.

In the case of `c1ccc2cc(Cn3c(-c4cccc5ccccc45)[n+](Cc4ccc5ccccc5c4)c4c5ccccc5c5ccccc5c43)ccc2c1`, the growth in the experiment on DU-145 prostate is -96.5% (active); in the experiment with K-562 leukemia, -35.2% (active); in the experiment on MALME-3M melanoma it was -82.6% (active); in the experiment on MDA-MB-231 breast, -72.9% (active); in the experiment on RXF 393 renal it was -90.6% (active); in the experiment with SF-268 CNS it was -38.2% (active). For the same molecule, the growth in the experiment with SF-295 CNS was -83.9% (active); with SF-539 CNS, -92.5% (active); in the experiment on UACC-257 melanoma, -67.2% (active); in the experiment on M14 melanoma, -63.5% (active).

Regarding `O=C(c1nc2ccccc2[nH]1)C1C(c2ccc(Cl)cc2)C2CC3CCCC[C@H]3N2[C@@]12C(=O)Nc1cc(Cl)ccc12` (stereo not given in full), the growth is 62.1% in the experiment with DU-145 prostate; 29% in the experiment with K-562 leukemia; 43.9% in the experiment with MALME-3M melanoma; 42.6% in the experiment on MDA-MB-231 breast; 35.7% with RXF 393 renal; 42.2% in the experiment with SF-268 CNS. The growth is 32.6% in the experiment on SF-295 CNS, 60.6% in the experiment on SF-539 CNS, 45.7% in the experiment on UACC-257 melanoma and 34.2% in the experiment on M14 melanoma.

As for `O=c1[nH]nc(-c2ccccc2)c2sc3ncc(-c4ccc(Br)cc4)n3c12`, the growth was 28.6% with DU-145 prostate; 16.1% in the experiment with K-562 leukemia; 52.4% in the experiment with MALME-3M melanoma; 69.1% with MDA-MB-231 breast; 57.9% in the experiment on RXF 393 renal; 51% in the experiment with SF-268 CNS. The growth in the experiment with SF-295 CNS is 48.9%; in the experiment on SF-539 CNS, 41.3%; in the experiment with UACC-257 melanoma, 66%; in the experiment on M14 melanoma it was 42.3%.

For `COc1cc(C=O)ccc1OC1OC(COC(C)=O)C(OC(C)=O)C(OC(C)=O)C1OC(C)=O` (stereo not given), the growth was 107% in the experiment on DU-145 prostate; 116% in the experiment with K-562 leukemia; 102% in the experiment with MALME-3M melanoma; 101% in the experiment on MDA-MB-231 breast; 103% in the experiment on RXF 393 renal; 99.2% in the experiment on SF-268 CNS. Also, the growth is 102% with SF-295 CNS, 96.7% in the experiment with SF-539 CNS, 101% in the experiment with UACC-257 melanoma and 96.6% with M14 melanoma.

With `COc1cc2c(=O)n(CCN(C)C)c3c4cc5c(cc4ccc3c2cc1OC)OCO5`, the growth in the experiment on DU-145 prostate is 3.59% (active); in the experiment with K-562 leukemia, 12.1%; in the experiment on MALME-3M melanoma, -63.6% (active); in the experiment on MDA-MB-231 breast it was -21.6% (active); with RXF 393 renal, -84.6% (active); in the experiment with SF-268 CNS, 0.0226% (active). In addition, the growth in the experiment on SF-295 CNS was 3.79% (active); with SF-539 CNS, -39.9% (active); in the experiment with UACC-257 melanoma it was -33.4% (active); in the experiment on M14 melanoma, -56.7% (active).

In the case of `CNC(=O)c1cc(Cn2nc(C)c(NC(=O)Nc3ccc(Cl)c(C(F)(F)F)c3)c2C)ccn1`, the growth in the experiment with DU-145 prostate was 101%; in the experiment with K-562 leukemia, 112%; in the experiment on MALME-3M melanoma, 98.5%; with MDA-MB-231 breast, 91.8%; with RXF 393 renal, 102%; in the experiment on SF-268 CNS it was 98%. The growth in the experiment with SF-295 CNS is 95.5%; in the experiment with SF-539 CNS, 94%; in the experiment on UACC-257 melanoma, 79%; with M14 melanoma it was 97.5%.

For `CN1CCC(=C(c2ccccc2)c2ccccc2)C(c2ccccc2)C1` (stereo not given), the growth with DU-145 prostate is 104%; in the experiment on K-562 leukemia, 106%; with MALME-3M melanoma it was 104%; in the experiment with MDA-MB-231 breast, 94.8%; with RXF 393 renal, 88%; with SF-268 CNS, 97.8%. The growth was 99.3% in the experiment on SF-295 CNS, 101% in the experiment on SF-539 CNS, 105% in the experiment with UACC-257 melanoma and 112% in the experiment with M14 melanoma.

As for `COc1cc2c(c(O)c1Cl)C(=O)c1c(O)cc(C[C@H](C)O)cc1[C@H]2[C@H]1c2cc(C[C@H](C)O)cc(O)c2C(=O)c2c1cc(OC)c(Cl)c2O`, the growth is 23.8% in the experiment with DU-145 prostate; 11.7% with K-562 leukemia; -32.6% (active) in the experiment with MALME-3M melanoma; -57.9% (active) in the experiment with MDA-MB-231 breast; 10.4% with RXF 393 renal; 21.4% in the experiment with SF-268 CNS. Also, the growth is -14.6% (active) with SF-295 CNS, -8.14% (active) with SF-539 CNS, -4.04% (active) in the experiment on UACC-257 melanoma and 19% in the experiment on M14 melanoma.

Take `COC(=O)C1=C(C(=O)ON)C2C=CC1(C(Cc1ccccc1)Nc1ccccc1)O2` (stereo not given): the growth in the experiment on DU-145 prostate was 73.9%; in the experiment on K-562 leukemia, -1.55% (active); in the experiment with MALME-3M melanoma it was -74% (active); with MDA-MB-231 breast, 103%; in the experiment with RXF 393 renal, 92.1%; in the experiment with SF-268 CNS, 95%. Moreover, the growth with SF-295 CNS is 103%; in the experiment with SF-539 CNS it was 90%; in the experiment on UACC-257 melanoma, 87.8%; with M14 melanoma, 76.3%.

For the molecule `S=c1cc(S)c2cc(Br)ccc2[nH]1`, the growth was 105% in the experiment on DU-145 prostate; 94.9% with K-562 leukemia; 98.4% with MALME-3M melanoma; 81.5% in the experiment with MDA-MB-231 breast; 111% in the experiment on RXF 393 renal; 99% in the experiment on SF-268 CNS. Besides, the growth in the experiment on SF-295 CNS is 100%; with SF-539 CNS, 97.7%; in the experiment with UACC-257 melanoma it was 87.1%; with M14 melanoma, 90%.

`O=C(Nc1ccc(NC(=O)c2cc(=O)[nH]c3ccccc23)cc1)Nc1cccc(Cl)c1`: the growth in the experiment with DU-145 prostate is 105%; in the experiment on K-562 leukemia it was 83.5%; in the experiment with MALME-3M melanoma, 90%; with MDA-MB-231 breast it was 78.7%; with RXF 393 renal, 95.3%; with SF-268 CNS, 65.3%. For the same molecule, the growth in the experiment on SF-295 CNS is 95.3%; with SF-539 CNS, 84.1%; in the experiment with UACC-257 melanoma, 98.2%; in the experiment with M14 melanoma it was 93%.

For the molecule `CC(Oc1ccc(C(=O)O)cc1C(F)(F)F)c1ccc(Oc2ccccc2)cn1` (stereo not given), the growth was 111% in the experiment on DU-145 prostate; 82.8% in the experiment with K-562 leukemia; 101% in the experiment on MALME-3M melanoma; 101% in the experiment with MDA-MB-231 breast; 95.8% in the experiment with RXF 393 renal; 94.6% in the experiment with SF-268 CNS. The growth in the experiment on SF-295 CNS was 100%; in the experiment on SF-539 CNS it was 95.9%; with UACC-257 melanoma, 97.7%; in the experiment with M14 melanoma it was 103%.

Consider `CC1(C)CC(=O)C2=C(C1)N(c1ccc(F)cc1F)C(N)=C(C#N)C2c1cc(Br)ccc1F` (stereo not given), for which the growth in the experiment with DU-145 prostate is 95.4%; with K-562 leukemia, 87.6%; in the experiment on MALME-3M melanoma it was 99%; with MDA-MB-231 breast it was 96.4%; in the experiment on RXF 393 renal, 103%; in the experiment with SF-268 CNS, 103%. For the same molecule, the growth is 105% in the experiment with SF-295 CNS, 87.8% with SF-539 CNS, 101% with UACC-257 melanoma and 85.1% in the experiment with M14 melanoma.

(Values after PubChem BioAssay (NCI).)
